Results on 35 targets are retold here after the supplement of paper PMC10849652.

The full data set covers some 7,900 targets. This sample favours those with a hit. About 0.6% of all pairs of compound and target were hits. A number with no mark means an inactive call.

UniProt P07686, sequence (P07686 whole entry, looked up): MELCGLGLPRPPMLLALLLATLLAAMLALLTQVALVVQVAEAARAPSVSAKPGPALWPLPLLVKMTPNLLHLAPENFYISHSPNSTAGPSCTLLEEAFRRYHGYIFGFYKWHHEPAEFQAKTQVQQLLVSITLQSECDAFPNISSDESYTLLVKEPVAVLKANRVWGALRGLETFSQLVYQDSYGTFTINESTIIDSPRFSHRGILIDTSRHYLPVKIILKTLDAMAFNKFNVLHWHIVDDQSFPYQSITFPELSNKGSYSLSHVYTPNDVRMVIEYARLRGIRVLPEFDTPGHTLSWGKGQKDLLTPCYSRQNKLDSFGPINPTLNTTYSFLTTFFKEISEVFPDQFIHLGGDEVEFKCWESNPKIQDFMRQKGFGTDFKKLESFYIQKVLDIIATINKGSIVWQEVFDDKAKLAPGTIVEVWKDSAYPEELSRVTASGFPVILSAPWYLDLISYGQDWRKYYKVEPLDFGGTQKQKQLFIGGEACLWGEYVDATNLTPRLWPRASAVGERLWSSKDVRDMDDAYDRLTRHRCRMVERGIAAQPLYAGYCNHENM
UniProt Q00403, sequence (Q00403 whole entry, looked up): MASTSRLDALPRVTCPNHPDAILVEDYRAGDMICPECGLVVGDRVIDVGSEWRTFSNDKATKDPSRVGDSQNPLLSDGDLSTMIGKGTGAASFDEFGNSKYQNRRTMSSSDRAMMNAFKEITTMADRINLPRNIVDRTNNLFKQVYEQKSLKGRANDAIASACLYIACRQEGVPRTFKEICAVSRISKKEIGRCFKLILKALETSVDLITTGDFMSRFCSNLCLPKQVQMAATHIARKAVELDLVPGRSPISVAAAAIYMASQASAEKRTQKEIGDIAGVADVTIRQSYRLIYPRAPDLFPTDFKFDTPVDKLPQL
UniProt P13807, sequence (P13807 whole entry, looked up): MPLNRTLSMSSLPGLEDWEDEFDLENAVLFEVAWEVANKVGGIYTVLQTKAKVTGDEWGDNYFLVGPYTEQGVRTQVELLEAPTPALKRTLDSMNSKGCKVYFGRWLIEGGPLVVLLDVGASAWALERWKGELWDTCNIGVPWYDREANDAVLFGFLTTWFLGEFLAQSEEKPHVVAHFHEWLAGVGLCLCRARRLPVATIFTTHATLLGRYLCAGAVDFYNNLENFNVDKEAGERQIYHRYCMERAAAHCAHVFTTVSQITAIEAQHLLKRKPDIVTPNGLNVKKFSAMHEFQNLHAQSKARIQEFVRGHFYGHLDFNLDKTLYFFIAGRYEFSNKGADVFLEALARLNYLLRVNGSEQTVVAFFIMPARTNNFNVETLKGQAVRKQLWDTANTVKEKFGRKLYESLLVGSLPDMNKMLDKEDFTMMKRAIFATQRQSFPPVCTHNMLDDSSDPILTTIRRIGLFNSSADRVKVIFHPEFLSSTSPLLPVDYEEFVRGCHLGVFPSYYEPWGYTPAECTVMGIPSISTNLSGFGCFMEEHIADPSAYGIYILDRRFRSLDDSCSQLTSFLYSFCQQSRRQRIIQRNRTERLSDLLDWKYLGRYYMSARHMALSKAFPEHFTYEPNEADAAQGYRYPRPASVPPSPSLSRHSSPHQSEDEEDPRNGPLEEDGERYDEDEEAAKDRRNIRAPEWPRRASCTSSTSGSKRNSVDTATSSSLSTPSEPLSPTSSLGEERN
UniProt Q9NZC3, sequence (Q9NZC3 whole entry, looked up): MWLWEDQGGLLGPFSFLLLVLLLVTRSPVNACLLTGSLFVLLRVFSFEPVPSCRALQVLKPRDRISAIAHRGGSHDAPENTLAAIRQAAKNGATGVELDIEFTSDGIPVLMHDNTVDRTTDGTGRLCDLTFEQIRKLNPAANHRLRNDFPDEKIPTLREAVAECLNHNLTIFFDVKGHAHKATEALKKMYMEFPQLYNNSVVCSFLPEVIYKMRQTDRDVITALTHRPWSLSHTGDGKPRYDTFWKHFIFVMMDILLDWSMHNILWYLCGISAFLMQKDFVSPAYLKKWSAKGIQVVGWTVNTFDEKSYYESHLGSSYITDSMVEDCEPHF
UniProt P54803, sequence (P54803 whole entry, looked up): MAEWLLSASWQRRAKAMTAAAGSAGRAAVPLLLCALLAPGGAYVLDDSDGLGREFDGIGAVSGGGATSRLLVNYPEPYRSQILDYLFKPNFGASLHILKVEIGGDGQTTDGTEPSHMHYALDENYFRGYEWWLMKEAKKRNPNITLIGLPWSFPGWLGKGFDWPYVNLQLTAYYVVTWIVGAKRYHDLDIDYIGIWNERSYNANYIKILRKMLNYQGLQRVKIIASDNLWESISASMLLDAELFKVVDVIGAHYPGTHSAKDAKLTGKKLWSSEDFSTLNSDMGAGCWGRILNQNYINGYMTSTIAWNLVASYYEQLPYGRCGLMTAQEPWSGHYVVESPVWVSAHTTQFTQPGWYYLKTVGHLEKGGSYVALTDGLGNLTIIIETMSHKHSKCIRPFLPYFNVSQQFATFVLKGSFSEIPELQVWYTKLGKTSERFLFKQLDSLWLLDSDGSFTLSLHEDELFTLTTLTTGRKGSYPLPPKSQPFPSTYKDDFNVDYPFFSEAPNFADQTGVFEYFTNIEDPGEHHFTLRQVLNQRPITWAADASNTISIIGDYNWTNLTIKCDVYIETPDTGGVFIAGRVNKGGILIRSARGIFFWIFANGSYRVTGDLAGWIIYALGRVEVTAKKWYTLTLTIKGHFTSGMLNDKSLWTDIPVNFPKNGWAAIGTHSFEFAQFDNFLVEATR
UniProt Q49A26, sequence (Q49A26 whole entry, looked up): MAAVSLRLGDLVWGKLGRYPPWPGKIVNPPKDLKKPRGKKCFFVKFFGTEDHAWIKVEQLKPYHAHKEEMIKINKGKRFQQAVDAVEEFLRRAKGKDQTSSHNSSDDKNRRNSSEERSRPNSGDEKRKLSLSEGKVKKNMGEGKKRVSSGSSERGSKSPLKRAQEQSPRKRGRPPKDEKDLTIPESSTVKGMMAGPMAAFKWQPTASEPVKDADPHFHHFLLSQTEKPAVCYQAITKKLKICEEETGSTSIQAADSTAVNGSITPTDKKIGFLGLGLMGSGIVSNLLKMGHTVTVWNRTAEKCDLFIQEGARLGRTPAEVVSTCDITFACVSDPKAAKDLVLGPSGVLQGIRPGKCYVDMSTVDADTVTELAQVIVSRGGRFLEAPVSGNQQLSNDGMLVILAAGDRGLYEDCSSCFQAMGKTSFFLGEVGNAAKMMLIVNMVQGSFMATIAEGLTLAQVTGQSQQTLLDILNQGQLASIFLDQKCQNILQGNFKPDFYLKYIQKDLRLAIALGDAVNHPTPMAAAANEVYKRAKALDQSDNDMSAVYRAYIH
UniProt Q01628, sequence (Q01628 whole entry, looked up): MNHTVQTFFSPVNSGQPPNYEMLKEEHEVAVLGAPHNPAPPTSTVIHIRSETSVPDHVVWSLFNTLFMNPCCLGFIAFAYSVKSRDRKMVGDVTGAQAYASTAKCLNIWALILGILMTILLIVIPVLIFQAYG
UniProt Q00688, sequence (Q00688 whole entry, looked up): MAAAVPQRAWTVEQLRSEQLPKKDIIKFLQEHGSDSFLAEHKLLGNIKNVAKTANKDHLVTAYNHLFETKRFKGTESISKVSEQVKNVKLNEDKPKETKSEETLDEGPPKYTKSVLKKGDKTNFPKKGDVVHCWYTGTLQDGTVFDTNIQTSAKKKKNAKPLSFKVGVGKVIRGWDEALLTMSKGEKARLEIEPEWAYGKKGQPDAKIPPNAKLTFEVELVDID
UniProt P22570, sequence (P22570 whole entry, looked up): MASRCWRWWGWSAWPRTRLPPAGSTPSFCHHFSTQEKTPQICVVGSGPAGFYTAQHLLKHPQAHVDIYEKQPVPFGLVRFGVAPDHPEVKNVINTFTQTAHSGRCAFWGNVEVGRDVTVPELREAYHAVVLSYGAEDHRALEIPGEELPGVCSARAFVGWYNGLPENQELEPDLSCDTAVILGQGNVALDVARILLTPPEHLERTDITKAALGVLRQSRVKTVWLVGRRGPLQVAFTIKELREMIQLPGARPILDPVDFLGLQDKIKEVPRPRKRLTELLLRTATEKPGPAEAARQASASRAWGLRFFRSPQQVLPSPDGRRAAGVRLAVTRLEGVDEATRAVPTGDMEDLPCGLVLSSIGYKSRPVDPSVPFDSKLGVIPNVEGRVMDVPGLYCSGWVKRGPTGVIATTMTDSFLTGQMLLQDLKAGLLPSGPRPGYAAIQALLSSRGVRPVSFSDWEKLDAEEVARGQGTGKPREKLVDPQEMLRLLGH
UniProt Q92917, sequence (Q92917 whole entry, looked up): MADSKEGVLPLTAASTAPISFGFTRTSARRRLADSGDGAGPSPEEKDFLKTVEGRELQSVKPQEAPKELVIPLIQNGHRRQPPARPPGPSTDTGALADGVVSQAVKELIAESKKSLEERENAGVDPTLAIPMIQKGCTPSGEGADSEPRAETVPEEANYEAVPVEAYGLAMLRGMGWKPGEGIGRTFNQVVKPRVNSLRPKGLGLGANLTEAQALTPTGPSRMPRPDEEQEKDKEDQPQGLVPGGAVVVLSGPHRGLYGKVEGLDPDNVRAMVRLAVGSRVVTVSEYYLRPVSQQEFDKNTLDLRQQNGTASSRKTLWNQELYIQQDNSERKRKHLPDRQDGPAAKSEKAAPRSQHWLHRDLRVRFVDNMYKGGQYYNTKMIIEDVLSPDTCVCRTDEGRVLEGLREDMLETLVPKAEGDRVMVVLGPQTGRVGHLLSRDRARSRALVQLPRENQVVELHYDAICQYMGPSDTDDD
UniProt O76003, sequence (O76003 whole entry, looked up): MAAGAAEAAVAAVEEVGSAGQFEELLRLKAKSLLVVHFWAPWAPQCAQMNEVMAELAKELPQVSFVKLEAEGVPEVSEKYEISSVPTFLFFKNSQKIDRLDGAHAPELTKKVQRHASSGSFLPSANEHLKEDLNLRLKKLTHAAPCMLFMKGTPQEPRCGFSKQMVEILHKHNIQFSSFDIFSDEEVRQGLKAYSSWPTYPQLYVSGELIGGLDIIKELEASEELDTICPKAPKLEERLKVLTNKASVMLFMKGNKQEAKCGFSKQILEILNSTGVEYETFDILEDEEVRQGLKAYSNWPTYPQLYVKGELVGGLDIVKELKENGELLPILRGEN
UniProt P05114, sequence (P05114 whole entry, looked up): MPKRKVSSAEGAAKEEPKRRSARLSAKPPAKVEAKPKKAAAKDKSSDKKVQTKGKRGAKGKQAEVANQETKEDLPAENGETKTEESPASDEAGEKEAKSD

Compound in the first assay: CN1CCN(c2nc(C3=C(c4c[nH]c5ccccc45)C(=O)NC3=O)c3ccccc3n2)CC1 [sotrastaurin]
As to the kind of experiment: log2 fold change, soluble protein after heating vs DMSO (PISA); higher = thermal stabilisation; K562 cells, 10 uM, 30 min; active = over 0.2 and 3.5 SD of the protein, either way, in both replicates (recomputed). In outline:
(§1)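 K562 cells at 2×10^6 cells/mL were treated with 10 μM compound for 30 min. Aliquots were heated for 3 min across 48°C-58°C, pooled, and extracted in PBS with 0.5% NP-40 at 4°C; soluble protein was the supernatant after 21,000xg for 90 min. Soluble protein was quantified by TMTpro 16plex LC-MS/MS with channel sums equalised, and reported as log2 fold change in thermal stability against DMSO controls, with values from duplicates.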
With FKBP3 (UniProt Q00688), the log2 fold change was 0.

As for GDE1 (UniProt Q9NZC3), the log2 fold change is 0.051.

As for HRC (UniProt P23327), the log2 fold change was 0.057.

HEXB (UniProt P07686): the log2 fold change is 0.029.

Turning to GYS1 (UniProt P13807), the log2 fold change was -0.286.

Consider FDXR isoform 7 (UniProt P22570), for which the log2 fold change is 0.116.

Consider GTF2B (UniProt Q00403), for which the log2 fold change is -0.103.

Turning to GLYR1 (UniProt Q49A26), the log2 fold change is 0.028.

Consider GPKOW (UniProt Q92917), for which the log2 fold change is -0.031.

Consider IFITM3 (UniProt Q01628), for which the log2 fold change is 0.035.

As to GALC (UniProt P54803), the log2 fold change was 0.047.

Compound in the next assay: CN1CC[C@H](c2c(O)cc(O)c3c(=O)cc(-c4ccccc4Cl)oc23)[C@H](O)C1 [alvocidib]
The description is as above. The method, boiled down: as §1
Regarding FHOD1 (UniProt Q9Y613), the log2 fold change was 0.292.

GLB1 (UniProt P16278): the log2 fold change was -0.018.

In the case of HDGFL2 (UniProt Q7Z4V5), the log2 fold change was 0.007.

For GSTT1 (UniProt P30711), the log2 fold change is -0.023.

HEXA (UniProt P06865): the log2 fold change was 0.005.

GLUL (UniProt P15104): the log2 fold change was 0.026.

For HS1BP3 (UniProt Q53T59), the log2 fold change was -0.275.

As for HNRNPH2 (UniProt P55795), the log2 fold change is -0.106.

In the case of GGA2 (UniProt Q9UJY4), the log2 fold change was -0.034.

Turning to GBA2 (UniProt Q9HCG7), the log2 fold change is -0.063.

With HK2 (UniProt P52789), the log2 fold change is -0.054.

Regarding GMEB2 (UniProt Q9UKD1), the log2 fold change is -0.197.

As for IFRD1 (UniProt O00458), the log2 fold change was 0.064.

Regarding GAK (UniProt O14976), the log2 fold change was 1.14.

As for HDAC7 isoform 5 (UniProt Q8WUI4), the log2 fold change is -0.185.

As to HNRNPUL1 (UniProt Q9BUJ2), the log2 fold change was 0.082.

As to HSD17B12 (UniProt Q53GQ0), the log2 fold change was -0.082.

Take GBF1 (UniProt Q92538): the log2 fold change was -0.023.

In the case of HSPA8 (UniProt E9PN89), the log2 fold change is 0.281.

Consider GOLGB1 isoform 2 (UniProt Q14789), for which the log2 fold change is 0.124.

In the case of GLRX3 (UniProt O76003), the log2 fold change was -0.071.

As to HMGN1 (UniProt P05114), the log2 fold change is 0.149.

FKBP3 (UniProt Q00688): the log2 fold change is -0.004.

With GDE1 (UniProt Q9NZC3), the log2 fold change was -0.059.

Regarding HRC (UniProt P23327), the log2 fold change was 0.02.

Consider HEXB (UniProt P07686), for which the log2 fold change is -0.004.

Take GYS1 (UniProt P13807): the log2 fold change is 0.1.

For the target FDXR isoform 7 (UniProt P22570), the log2 fold change is -0.058.

As for GTF2B (UniProt Q00403), the log2 fold change was -0.22.

Take GLYR1 (UniProt Q49A26): the log2 fold change was 0.14.

Consider GPKOW (UniProt Q92917), for which the log2 fold change was -0.188.

Consider IFITM3 (UniProt Q01628), for which the log2 fold change was -0.011.

In the case of GALC (UniProt P54803), the log2 fold change is -0.03.

Compound in a further assay: CN1CCc2c(c3ccccc3n2Cc2ccc(C(=O)NO)cc2)C1 [Tubastatin A]
The description is as above. In outline:
as §1
Turning to GLB1 (UniProt P16278), the log2 fold change was -0.032.

Take HDGFL2 (UniProt Q7Z4V5): the log2 fold change is 0.013.

As to FYB1 isoform 3 (UniProt O15117), the log2 fold change is -0.018.

Turning to GSTT1 (UniProt P30711), the log2 fold change was 0.015.

As to HEXA (UniProt P06865), the log2 fold change is -0.145.

GLUL (UniProt P15104): the log2 fold change is 0.048.

Take ICMT (UniProt O60725): the log2 fold change was -0.065.

As for HNRNPH2 (UniProt P55795), the log2 fold change is 0.101.

Turning to GGA2 (UniProt Q9UJY4), the log2 fold change was -0.088.

Turning to GBA2 (UniProt Q9HCG7), the log2 fold change was -0.03.

Consider HK2 (UniProt P52789), for which the log2 fold change is -0.006.

Consider GMEB2 (UniProt Q9UKD1), for which the log2 fold change was 0.051.

Take IFRD1 (UniProt O00458): the log2 fold change is 0.089.

Consider GAK (UniProt O14976), for which the log2 fold change is 0.011.

As for HNRNPUL1 (UniProt Q9BUJ2), the log2 fold change was 0.

On to HSD17B12 (UniProt Q53GQ0), for which the log2 fold change was -0.007.

With GBF1 (UniProt Q92538), the log2 fold change was 0.034.

On to HSPA8 (UniProt E9PN89), for which the log2 fold change was -0.018.

As for GOLGB1 isoform 2 (UniProt Q14789), the log2 fold change is 0.029.

Consider GLRX3 (UniProt O76003), for which the log2 fold change was 0.015.

HMGN1 (UniProt P05114): the log2 fold change is -0.087.

For FKBP3 (UniProt Q00688), the log2 fold change was 0.017.

With GDE1 (UniProt Q9NZC3), the log2 fold change was -0.316 (active).

For HRC (UniProt P23327), the log2 fold change was -0.125.

For the target HEXB (UniProt P07686), the log2 fold change was -0.101.

As for GYS1 (UniProt P13807), the log2 fold change is 0.035.

On to FDXR isoform 7 (UniProt P22570), for which the log2 fold change is -0.01.

Turning to GTF2B (UniProt Q00403), the log2 fold change was 0.135.

Take GLYR1 (UniProt Q49A26): the log2 fold change is -0.077.

With GPKOW (UniProt Q92917), the log2 fold change was 0.033.

IFITM3 (UniProt Q01628): the log2 fold change is 0.241.

Regarding GALC (UniProt P54803), the log2 fold change was -0.028.
